Screening data: PubChem, The Scripps Research Institute Molecular Screening Center
NCOA1 inh = SRC1 coactivator transcriptional activity inhibitors, primary screen, cell-based, luminescence. HEK293 GAL4-SRC1 luciferase reporter. inhibition, % at 3.6 µM. 360,000 tested, 0.12% active. AID 588354, 2011;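 active = inhibition above the campaign mean plus 3 SD, with each screening campaign given its own cutoff, cut at about 60% in these data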
NCOA2 inhibitor = inhibition of GAL4-SRC2 driven luciferase reporter, primary screen, SRC2 inhibitor project, cell-based, luminescence; HEK293 GAL4-SRC2 luciferase reporter; inhibition, % at 9 µM; 370,000 tested, 0.17% active;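 active = inhibition above the mean inhibition of all tested compounds plus 3 SD, set per campaign, cut at about 52% in these data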
NR5A2 inv ag = LRH-1 (NR5A2) inverse agonists, primary screen, cell-based, luminescence, HEK293T, StAR-luciferase reporter. inhibition, % at 3.6 µM. LRH-1 transfected, 24 h. 360,000 tested, 0.13% active. Nuclear receptor subfamily 5 group A member 2 (Homo sapiens), O00482;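 active = inhibition above the mean inhibition of all tested compounds plus 3 SD, cut at about 73% in these data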
NCOA3 inh = SRC3 coactivator transcriptional activity inhibitors, primary screen, cell-based, luminescence. Nuclear receptor coactivator 3 (Homo sapiens), Q9Y6Q9. HEK293 GAL4-SRC3 luciferase reporter. inhibition, % at 3.6 µM. 360,000 tested, 0.17% active. AID 588352, 2011;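 active = inhibition above a per-campaign cutoff, the mean of all compounds plus 3 SD, cut at about 60% in these data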;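 note: higher means less SRC3-driven luciferase light from the GAL4 reporter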
NR2F2 inh = NR2F2 transcriptional activity inhibitors, primary screen, cell-based, luciferase reporter, HEK293T, luminescence; COUP transcription factor 2 (Homo sapiens), P24468; HEK293T NGFI-A luciferase reporter; inhibition, % at 8.6 µM; 370,000 tested, 0.7% active; AID 686940, 2013;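 active = inhibition above a per-plate cutoff, mean inhibition of test wells between control levels plus 3 SD, cut at about 38% in these data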;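 note: cells cotransfected with COUP-TFII expression vector driving the NGFI-A reporter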
Gal4-VP16 ctr = Gal4-VP16 luciferase reporter inhibitors, counter-screen for COUP-TFII antagonist project, cell-based, luminescence, HEK293; shares compounds with NR2F2 inh; inhibition, % at 8.5 µM; 2,500 tested, 25% active; in the data active = inhibition above about 13%
COUP-TFII conf = NR2F2 transcriptional activity inhibitors, confirmation, cell-based, luciferase reporter, HEK293, triplicate | shares compounds with NR2F2 inh | HEK293 NGFI-A luciferase reporter, luminescence | inhibition, % at 8.5 µM | 2,500 tested, 45% active;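 active = mean inhibition over three repeats above a set limit taken from the earlier primary screen, cut at about 38% in these data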
Of the large screens only hits and unclear results are named; the others gave an inactive call (follow-up assays come after a bar, where shown). Only some compounds are listed: those with a hit (about 0.83% of all), similar ones and a draw of the others.

O=C(c1ccc(N2CCCCC2)c([N+](=O)[O-])c1)N1CCN(S(=O)(=O)c2ccccc2)CC1	none
NC1=NC[C@H](Cc2ccccc2)N1CCCCC1CCCCC1	none
Cc1ccc(OCCN2CCN(c3ncnc4sc(C)c(C)c34)CC2)cc1	NR2F2 inh 73.4 | Gal4-VP16 ctr inactive | COUP-TFII conf 61.1
CCOC(=O)Cn1c2c(c(=N)c3ccccc31)CCC2	none
CCCCCCCCN1C(=O)[C@@H](CC(=O)NCC23CC4CC(CC(C4)C2)C3)C[C@@]2(C(=O)OC)C1=C[C@H](COCc1ccccc1)O[C@@H]2C	none (no result: NCOA1 inh, NR5A2 inv ag, NCOA3 inh)
Cc1cc(C)nc(SCc2nnc(SCC(N)=O)n2Cc2ccco2)n1	NR2F2 inh 39 | Gal4-VP16 ctr inactive | COUP-TFII conf inactive
Cc1cc(N2CCN(S(=O)(=O)c3ccc(Cl)cc3)CC2)c2ccccc2n1	NR2F2 inh 41 | Gal4-VP16 ctr inactive | COUP-TFII conf inactive
Cc1ccc(NC(=O)c2ccc(OCc3c(C)noc3C)cc2)cc1C	NR2F2 inh 38 | Gal4-VP16 ctr inactive | COUP-TFII conf inactive
COC(=O)[C@]1(C)CCC[C@@]2(C)C3CC[C@]4(OC(C)=O)C[C@@]3(CCC21)CC4=O (stereo partly specified)	none
COc1cc(/C=C2\SC(=S)N(CCC(=O)NC3CCCC3)C2=O)cc(OC)c1OC	none
Cc1nc2ccccc2n1Cc1ccccc1	none
Clc1ccc2nc(N3CCCCC3)[nH]c2c1	none
Cc1cccc(NC(=O)c2cccc3c2-c2ccccc2C3=O)c1C	none (no result: NCOA1 inh, NR5A2 inv ag, NCOA3 inh)
O=C1CCC(C(=O)OCC(=O)c2ccccc2)N1 (stereo unspecified)	none
C=CCN1C(=O)[C@@H](CC(=O)NCc2cccc(C(F)(F)F)c2)[C@]2(C(=O)OCC)CCCCC/C=C/12	none (no result: NCOA1 inh, NR5A2 inv ag, NCOA3 inh)
CS(=O)(=O)N1CCc2cc(-c3csc(NC(=O)C(c4ccccc4)c4ccccc4)n3)ccc21	none
COc1ccc(NC(=O)C2CCCN2S(=O)(=O)c2cccc3cccnc23)c(OC)c1 (stereo unspecified)	none
COCC(C)n1c(C)cc(C(=O)COC(=O)c2cccn2C)c1C (stereo unspecified)	NR2F2 inh 57 | Gal4-VP16 ctr inactive | COUP-TFII conf 50
CC(=NNc1ccc2ccccc2n1)c1ccccn1	NR2F2 inh 59 (no result: NCOA1 inh, NR5A2 inv ag, NCOA3 inh) | Gal4-VP16 ctr 34 | COUP-TFII conf 74
Cc1csc(SCC(=O)c2cc(C)n(Cc3cccs3)c2C)n1	NR2F2 inh 67.2 | Gal4-VP16 ctr 37.2 | COUP-TFII conf 79.6
CN(CCOC(=O)CC1C=CCC1)C1CN(Cc2cn(Cc3ccccc3Cl)nn2)S(=O)(=O)C1 (stereo unspecified)	none (no result: NCOA1 inh, NR5A2 inv ag, NCOA3 inh)
Cc1nc2ccccc2n1Cc1ccccc1Br	NR2F2 inh 41 | Gal4-VP16 ctr inactive | COUP-TFII conf inactive
O=c1c2ccccc2nc2c3ccccc3cnn12	none
COC(=O)c1ccc(-n2c(C)cc(C(=O)CSc3ccc(NC(C)=O)cc3)c2C)cc1	none
CCN(CC)S(=O)(=O)c1ccc(/C=C/C(=O)Nc2cccc(F)c2)cc1	NR2F2 inh 38 | Gal4-VP16 ctr inactive | COUP-TFII conf inactive
Cc1ccc(OCC(=O)c2cc(C)n(-c3ccccc3)c2C)c([N+](=O)[O-])n1	NCOA2 inhibitor 78, NR2F2 inh 53 | Gal4-VP16 ctr inactive | COUP-TFII conf inactive
O=C(NC(Nc1nc2ccc([N+](=O)[O-])cc2s1)(C(F)(F)F)C(F)(F)F)c1cccnc1	NCOA1 inh 69, NR5A2 inv ag 91, NCOA3 inh 78, NR2F2 inh 77 | Gal4-VP16 ctr inactive | COUP-TFII conf 70
COc1cccc(N(C)C(=O)[C@@H](C2CC2)[C@@H](O)c2ccc3ccccc3c2)c1	none (no result: NCOA1 inh, NR5A2 inv ag, NCOA3 inh)
CC1(C)Oc2cc3oc(-c4cc(O)cc(O)c4)cc3cc2CC1O (stereo unspecified)	NR2F2 inh 41 | Gal4-VP16 ctr inactive | COUP-TFII conf inactive
CCc1nc(C)cn1S(=O)(=O)c1cc(C)c(OC)cc1C	none
COC(=O)C1CN(Cc2ccccc2)CCS(=O)(=O)N1Cc1ccc(OC)cc1 (stereo unspecified)	none (no result: NCOA1 inh, NR5A2 inv ag, NCOA3 inh)
C[C@H]1C2CC(OC(=O)Nc3ccc(C(F)(F)F)cc3)C(C2)[C@H]2CCCCN21 (stereo partly specified)	none (no result: NCOA1 inh, NR5A2 inv ag, NCOA3 inh)
COc1ccc(CC(=O)Nc2cccc(S(=O)(=O)N3CCCC3)c2)cc1OC	NR2F2 inh 62 | Gal4-VP16 ctr inactive | COUP-TFII conf 45
Cc1c(/C(O)=C2/C(=O)C(=O)N(Cc3cccnc3)C2c2cccs2)cnn1-c1ccccc1 (stereo unspecified)	none
O=S(=O)(/C=C/C=C/S(=O)(=O)c1ccccc1)c1ccccc1	NR2F2 inh 51 | Gal4-VP16 ctr 49 | COUP-TFII conf 72
CN(C)S(=O)(=O)N1CCC(Oc2ccc(C(=O)NC3CCCCC3)cc2)CC1	none
COC(=O)[C@]12C[C@H](CC(=O)N3CCSCC3)C(=O)N(CCc3ccc(OC)c(OC)c3)C1=C[C@H](C(C)C)O[C@@H]2C1CC1	none (no result: NCOA1 inh, NR5A2 inv ag, NCOA3 inh)
CCn1c(SCC(=O)N2CCN(c3ccccc3)CC2)nnc1-c1c[nH]c2ccccc12	NR2F2 inh 46 | Gal4-VP16 ctr inactive | COUP-TFII conf inactive
N#Cc1cccc(NC(=O)OC2CC3CC2[C@H]2CCCCN2[C@H]3Cc2ccccc2)c1 (stereo partly specified)	none (no result: NCOA1 inh, NR5A2 inv ag, NCOA3 inh)
Cc1ccc(C(=O)NNC(=O)CCCN2C(=O)/C(=C/c3ccccc3Cl)SC2=S)cc1	NCOA2 inhibitor 63, NR2F2 inh 47 | Gal4-VP16 ctr 32 | COUP-TFII conf inactive
Nc1ncnc2c1ncn2[C@@H]1O[C@H](CO)[C@@H](O)[C@H]1O	none
COc1ccc(C=Cc2ccc3ccccc3n2)c(OC)c1	NR2F2 inh 47 | Gal4-VP16 ctr inactive | COUP-TFII conf inactive
COCCN1CCN(C(=O)c2ccc3nc(Cc4ccc(OC)c(OC)c4)oc3c2)CC1	NR2F2 inh 49 | Gal4-VP16 ctr inactive | COUP-TFII conf 48
COc1nc(OC)nc(N2CCC(C(=O)NCc3cccc(OC)c3OC)CC2)n1	none (no result: NCOA1 inh, NR5A2 inv ag, NCOA3 inh)
COc1ccc(C2=Nn3c([n+](C)c4ccccc43)SC2)cc1	NR2F2 inh 73 | Gal4-VP16 ctr inactive | COUP-TFII conf 65
